The sample as a whole holds a higher share of hits than the screen did.
AMPAR-TARP mod = modulators of GluA2-stargazin AMPA receptor complexes, primary screen, cell-based, membrane potential dye | Voltage-dependent calcium channel gamma-2 subunit (Mus musculus) + Glutamate receptor 2 … | HEK293 GluA2+stargazin, membrane potential dye (FDSS), glutamate EC50; hits were called plate by plate, in both directions | calls only at 30 µM | 40,000 compounds, 3.5% hits;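 active = any of four per-well response measures lying three or more SD from its plate-wide compound average, in either direction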
GIRK2 activator = activators of NPY4-receptor-primed GIRK2 channels, summary, cell-based, HEK293, thallium flux; 34,000 tested, under 10 active; HEK293 GIRK2/NPY4 cells, thallium flux fluorescence; activation (% efficacy), % for hits at 37.5 µM;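 active = primary screen hit, no activity in plain HEK293 cells, and in GIRK2-only cells above 5% efficacy rising with concentration; inactive = the rest, including fluorescent compounds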;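 also: efficacy is normalized control-subtracted fluorescence 15 s after thallium addition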
Target sequence (P48051 whole entry, looked up): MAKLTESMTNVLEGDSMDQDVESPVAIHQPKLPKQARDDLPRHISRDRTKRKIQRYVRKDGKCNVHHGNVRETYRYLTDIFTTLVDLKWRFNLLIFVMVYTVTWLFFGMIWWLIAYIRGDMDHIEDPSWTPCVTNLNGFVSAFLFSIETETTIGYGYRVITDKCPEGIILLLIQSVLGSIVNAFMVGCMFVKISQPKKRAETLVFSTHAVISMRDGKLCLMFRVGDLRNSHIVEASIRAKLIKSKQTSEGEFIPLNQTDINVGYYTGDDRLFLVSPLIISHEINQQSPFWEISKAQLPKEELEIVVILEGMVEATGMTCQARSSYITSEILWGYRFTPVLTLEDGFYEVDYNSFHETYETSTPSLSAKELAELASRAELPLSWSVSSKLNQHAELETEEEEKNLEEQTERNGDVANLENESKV
* = called active by the depositor; i = inactive; nt = no result given; + = active, no number.

SMILES	AMPAR-TARP mod	GIRK2 activator
O=C(CSc1ncnc2[nH]ncc12)c1ccc(-c2ccccc2)cc1	i	nt
Cc1ccc(C(C)C)cc1S(=O)(=O)N1CCC2(CC1)NC(=O)NC2=O	i	i
O=C(Nc1ccccc1)c1cccc2nc3ccccc3nc12	+	nt
COC(=O)c1ccc(C(=O)N(Cc2cccn2C)C2CC2)cc1	nt	i
COc1ccc(C(=O)C2C(=O)N(c3ccccc3)N=C2C)c(OC)c1 (stereo not drawn)	+	i
COc1ccc(NC(=O)CSc2nc3ccsc3c(=O)n2CCO)c(OC)c1	i	i
Cc1ccc(CNC(=O)Cn2cnc(-c3ccc(C)cc3)cc2=O)cc1	i	i
CCCCOc1ccccc1NC(=O)/C=C/c1ccc(OC)c(OC)c1	i	i
CN1CCN(c2nc(N3CCOCC3)c3ccccc3n2)CC1	+	nt
COc1ccc2nc(N(CCN3CCOCC3)C(=O)c3ccc4c(c3)OCCO4)sc2c1	+	nt
Cc1nc(N2CCN(CCO)CC2)nc(N2CCCCC2)c1[N+](=O)[O-]	i	i
Cc1nnc2ccc(N3CCN(S(=O)(=O)c4ccccc4C(F)(F)F)CC3)nn12	i	i
COc1ccccc1NC(=O)c1ccc(=O)n(Cc2cccc([N+](=O)[O-])c2)c1	i	i
Cc1cccc(-c2nc3c(c(SCC(=O)N(C)C)n2)CCCC3)c1	i	i
O=C(CCCS(=O)(=O)c1ccc(F)cc1)Nc1ccc([N+](=O)[O-])cc1	i	nt
COc1ccc(N2CCCS2(=O)=O)cc1NC(=O)Nc1ccc(Cl)c(Cl)c1	i	i
O=C1S/C(=C\c2cccc([N+](=O)[O-])c2)C(=O)N1c1ccc(F)cc1	+	i
COc1cccc2cc(-c3cn(-c4ccc(C)cc4)c(=S)[nH]3)c(=O)oc12	i	i
COC(=O)Nc1nc(CC(=O)NCCc2c[nH]c3ccccc23)cs1	nt	i
CC(=O)c1ccc(NC(=O)Cn2c(=O)n(Cc3ccccc3)c(=O)c3nscc32)cc1	+	i
Cn1c(=O)c2cc(C(=O)N3CCN(c4ccccc4)CC3)sc2n(C)c1=O	i	nt
CCCNS(=O)(=O)c1cc(C)c(OC)cc1C	i	nt
CCOc1ccc2ccccc2c1C(=O)NCC(c1cccs1)N1CCOCC1 (stereo not drawn)	+	i
COc1ccc(NC(=O)C(=O)NCC(c2cccc3ccccc23)N2CCCC2)cc1Cl (stereo not drawn)	i	i
O=c1nc(SCc2ccc(Br)cc2)c2c(n1CC1CCCO1)CCCC2 (stereo not drawn)	+	i
SMILES	AMPAR-TARP mod	GIRK2 activator
COCc1c(C(=O)Nc2ccc(NC(C)=O)cc2)nnn1-c1cc(C)cc(C)c1	i	i
O=C(Nc1cccc(N2CCCC2=O)c1)c1ccc2c(c1)OCO2	i	nt
O=C(CC12CC3CC(CC(C3)C1)C2)Nc1noc2ncccc12	nt	i
O=C(CCSc1ccccc1)NCCC(O)c1cccs1 (stereo not drawn)	i	i
COc1ccc(OC)c2c1sc(=NC(=O)c1cc(C)no1)n2C	i	i
COc1ccc(NC(=S)N2CCN(c3cccc(Cl)c3)CC2)c(OC)c1	i	i
CC(=O)Nc1ccc(NC(=O)CSc2ccc(S(=O)(=O)C(F)(F)F)cc2[N+](=O)[O-])cc1	i	nt
COc1ccc(S(=O)(=O)NCc2nnnn2-c2ccc(F)c(F)c2)cc1	i	nt
O=C(/C=C/c1cccs1)NCC1CCN(C(=O)c2cc3ccccc3o2)CC1	+	i
O=C(Nc1ccc2nccnc2c1)c1csc2c1CCCC2	+	i
COc1ccc(-c2ccc(OCCNS(=O)(=O)c3cc(Br)ccc3OC)nn2)cc1	i	i
CN(C)C(=O)Cc1ccc(NC(=O)c2ccccc2C(F)(F)F)cc1	i	i
CSc1ccccc1NC(=O)C(=O)NCC1CCN(Cc2cc(C)oc2C)CC1	+	i
COC(=O)c1ccccc1NC(=O)Cn1c(=O)c(CNc2ccccc2)cc2ccc(OC)cc21	i	i
O=C1CCc2cc(NC(=O)Nc3ccc(Cl)cc3)ccc2N1	i	i
COc1ccc(N2CCN(C(c3cccs3)C(C)NS(=O)(=O)c3ccc(F)cc3)CC2)cc1 (stereo not drawn)	i	nt
O=C1/C(=C/c2cccs2)Oc2cc(O)ccc21	+	nt
COc1ccc(C(=O)Oc2c(S(=O)(=O)c3ccc(C)cc3)c(C)nn2C(C)(C)C)cc1OC	+	nt
CCOc1ccc(N2C(=O)/C(=C\c3ccc(O)cc3)SC2=S)cc1	+	nt
O=C(CSc1nc2ccccc2s1)N1CCN(c2ccc(-c3ccco3)nn2)CC1	i	i
COc1cccc(OC)c1C(=O)NCC(c1cccs1)N1CCOCC1 (stereo not drawn)	i	i
COc1ccc(NC(=O)c2ccc(=O)n(Cc3cccc(C(F)(F)F)c3)c2)cc1OC	i	i
CC1=NN(c2ccccc2)C(=O)C1C(=O)c1sc(-c2ccccc2)nc1C (stereo not drawn)	i	i
Cc1ccc(Cl)cc1NC(=O)Cn1c(=O)n(C2CC2)c(=O)c2nscc21	+	i
CCOC(=O)C1CCN(C(=S)Nc2ccccc2OC)CC1	+	nt
SMILES	AMPAR-TARP mod	GIRK2 activator
CN(C)C(CNC(=O)Cc1cccc2ccccc12)c1ccc(F)cc1 (stereo not drawn)	i	nt
CCc1nc2sc(C(c3ccc(Cl)cc3)N3CCN(Cc4ccccc4)CC3)c(O)n2n1 (stereo not drawn)	i	nt
CCOCCn1c(=NC(=O)c2ccn(C)n2)sc2cc(C(=O)OCC)ccc21	+	i
COC(=O)C1CCN(C(=O)c2cc3c(=O)n(C)c(=O)n(C)c3s2)CC1	i	i
COc1ccc(NC(=O)CSC2=NC(C)(C)N=C2c2ccccc2)cc1OC	i	i
COc1ccc(C)cc1NC(=O)c1ccc(=O)n(Cc2cc(C)ccc2C)c1	i	i
COc1ccc(-c2ccc(=O)n(CCNS(=O)(=O)c3ccc(OC)cc3OC)n2)cc1	i	nt
C=CCNC(=O)CC1Nc2cc(C)c(C)cc2NC1=O (stereo not drawn)	nt	i
COc1ccc(C(=O)Nc2nnc(-c3ccc(SC)cc3)o2)cc1OC	i	i
O=C(Nc1cccc(-c2cnc3n2CCC3)c1)c1cc2ccccc2oc1=O	+	i
COc1cc(C)ccc1OCC(=O)N1CCN(c2ccc3nnc(C)n3n2)CC1	+	i
CSc1nn(CC(=O)Nc2cccc(C)c2C)c(N)c1S(C)(=O)=O	+	i
CC(=O)NCCc1nc2ccccc2n1Cc1c(C)cc(C)cc1C	i	i
CCc1cc2c(=O)c(-c3ccc4c(c3)OCCCO4)c(C)oc2cc1OCC#N	i	nt
CCOCCn1c(C)cn2c3c(=O)n(C)c(=O)n(C)c3nc12	i	i
O=S(=O)(c1ccccc1)N1CCN(c2ccc(Nc3ccncc3)nn2)CC1	i	i
Cc1nc(N2CCN(c3ccccc3F)CC2)c2c3c(sc2n1)CCCC3	i	nt
O=C(NCCO)C(=O)Nc1c2c(nn1-c1ccc(Cl)cc1)CSC2	i	i
Cc1ccc(C(CNC(=O)COc2ccc3ccccc3c2)N2CCOCC2)cc1 (stereo not drawn)	+	i
COCCNc1nc2c(S(=O)(=O)c3ccccc3)nnn2c2ccc(Cl)cc12	i	i
COC(=O)Cn1c(=NC(=O)CS(=O)(=O)Cc2ccccc2)sc2cc(OC)ccc21	i	i
